Bioassay records: PubChem, Center for Chemical Genomics, University of Michigan
The entries come from a sample that favours hits as a whole.
Dicer inh = human Dicer pre-microRNA cleavage inhibition | Q9UPY3 | cat-ELCCA pre-miR-21 Dicer processing, chemiluminescence; active compounds read high | z-score at 25 µM | 47,000 tested, 6% active | AID 1347074; in the data active = z-score above about 3, passing the limit was not always enough;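 note: higher signal means more uncleaved substrate so more Dicer inhibition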
A number is an active result; n = inactive.

SMILES	Dicer inh
O=C(CCc1ccccc1)NNc1ccc(F)cc1F	n
O=C(NNc1c(Cl)cccc1Cl)c1sccc1Cl	n
CCOC(=O)c1ccc2[nH]cc(C(=O)OCC)c(=O)c2c1	n
CC(C)(C)NC(=S)Nc1cc(C(F)(F)F)ccc1Cl	n
O=C1C(=O)N(CCCN2CCOCC2)C(c2ccccc2)/C1=C(\O)c1ccc(Br)cc1 (stereo not given)	n
CC1=CCC2C(=O)N(c3ccc(C(=O)O)cc3)C(=O)C2C1 (stereo not given)	n
Cc1nc2ccccc2n1C1CC(=O)N(c2ccc(F)cc2)C1=O (stereo not given)	n
COc1ccc(O)c(C(=O)CC(=O)c2ccc(F)cc2)c1	n
O=S(=O)(NN1C2CSC1CS2)c1ccc(F)c(Cl)c1	n
CC(C)Sc1nc(N2CCCC2)c2c(c1C#N)CC(C)(C)OC2	n
Nc1ncn(C(=O)c2ccccc2)n1	4.55
Cc1cc(C)c2[nH]c(C(=O)NCc3ccccc3)cc2c1	n
COC(=O)c1sc(SC)c(C(C)=O)c1C	n
CCOc1cc(C(Nc2ccccn2)c2ccc3ccc(C)nc3c2O)ccc1OC (stereo not given)	n
CC1(C)CC(=O)C2=C(C1)Nc1nc(SCc3ccccc3)[nH]c(=O)c1C2c1ccc2c(c1)OCO2 (stereo not given)	n
CCOCCOC(=O)C1=C(C)NC2=C(C(=O)CC(c3cccs3)C2)C1c1ccc(F)cc1 (stereo not given)	n
O=c1[nH][nH]c(=S)n1-c1ccc(Cl)c(Cl)c1	n
Cc1cc(C)c(Nc2n[nH]c(=S)s2)c(C)c1	n
Cc1cc(C)c(NC(=S)NC(C)(C)CO)c(C)c1	n
Cc1ccc(-c2ccc(C)cc2[N+](=O)[O-])c([N+](=O)[O-])c1	n
C=CCN1C(=O)C2(/C(=C(/O)c3ccc(F)cc3)C(=O)C(=O)N2CCN2CCOCC2)c2ccccc21 (stereo not given)	4.5
COc1cc(Cl)c(NC(=O)c2ccc(Cl)cc2)c(Cl)c1	n
CCOC(=O)c1cc(C(=O)OCC)c(C(F)(F)F)nc1/C=C/N(C)C	n
CC(C)CCn1c(C2CC(=O)N(c3ccccc3)C2)nc2ccccc21 (stereo not given)	3.7
Cc1ccc2ncnc(NC(CO)C(=O)O)c2c1 (stereo not given)	n
SMILES	Dicer inh
CCCN(CCC)C(=S)NC(=O)c1cccc([N+](=O)[O-])c1	n
Cc1ccc(S(=O)(=O)c2nc(-c3cccs3)oc2NCc2ccccc2)cc1	n
Cn1cc(Br)c(NS(=O)(=O)c2ccccc2C(F)(F)F)n1	n
CCCOc1ccc(C(Nc2ccccn2)c2ccc3cccnc3c2O)cc1 (stereo not given)	n
O=[N+]([O-])c1cc(C(F)(F)F)ccc1Oc1ccc(F)cc1	n
CCOC(=O)c1c(NC(=O)c2ccco2)sc2c1CCCCC2	5.7
Cc1c(NC(=O)CC2SC(=O)NC2=O)c(=O)n(-c2ccccc2)n1C (stereo not given)	n
C=CCN(c1ccccc1C1=N/C(=C\c2cccc(Cl)c2)C(=O)O1)S(=O)(=O)c1ccc(C)cc1	n
COC(=O)CN1C(CCN2CCOCC2)=Nc2ccc(Br)cc2C1c1ccccc1 (stereo not given)	n
COc1ccc(OC)c(C2NC(=O)c3c(sc4c3CCN(C)C4)N2)c1 (stereo not given)	n
O=C(CSCc1ccco1)Nc1c(F)c(F)c(F)c(F)c1F	n
CSc1nc(NC(=O)NS(=O)(=O)c2ccccc2C(F)(F)F)nc(-c2ccncc2)n1	n
CCOc1ccc(OCC)c(S(=O)(=O)n2ccnc2)c1	n
CC(C)Cn1c(NC2CCCCC2)nc2c1c(=O)[nH]c(=O)n2C	n
Cc1ccc(C(NC(=O)C(C)C)c2ccc3cccnc3c2O)cc1 (stereo not given)	n
CC1CN(c2ccc(NC(=S)N3CCSCC3)cc2)CC(C)O1 (stereo not given)	n
Cc1cc(C)cc(N2C(=O)C3CN=NC3(C)C2=O)c1 (stereo not given)	n
C=C1SC(Nc2c(C)cccc2C)=NC1(C)C	n
O=c1cc(CSc2nnc(SCC3CC3)s2)c2ccc(O)cc2o1	n
Cn1c(-c2ccc(F)cc2)cnc1NCc1cc(Br)ccc1F	3.13
COC(=O)CSc1cc(C)nc(N)n1	n
CCn1c2ccccc2c2cc(C3C(C(=O)OCCOC)=C(C)NC4=C3C(=O)CCC4)ccc21 (stereo not given)	3.6
Cc1nc2ccccc2n1CC(O)COc1ccc(Cl)cc1 (stereo not given)	n
Nc1nnc(SCC(=O)Nc2ccccc2)s1	n
O=C(O)[C@H]1CCCC[C@H]1C(=O)NCCC1=CCCCC1	n
SMILES	Dicer inh
C=CCN1C(=O)C2(/C(=C(/O)c3ccccc3)C(=O)C(=O)N2CCCN2CCOCC2)c2ccccc21 (stereo not given)	3.5
Cc1ccc(SCc2ccccc2-c2nc3ccccc3[nH]2)cc1	n
Cc1nn(-c2ccccc2)c(C)c1C(=O)O	8.4
O=C(O)c1ccc2nsnc2c1	n
Cc1ccc(C2Nc3ccccc3NC3=C2C(=O)CC(c2cccs2)C3)cc1 (stereo not given)	3.24
CC(CCC(=O)NCC(=O)O)C1CCC2C3C(O)CC4CC(O)CCC4(C)C3CC(O)C12C (stereo not given)	n
Cc1ccc(C(c2ccc(C)o2)c2ccccc2O)o1	5.26
Cc1ccc(-c2noc(COc3ccc(Cl)cc3C)n2)cc1	5.74
Cc1cc(C)c2c(c1)CC(C)(C)/C(=N/NC(=O)CC#N)C2=O	n
CCN(CC)c1ncc2c(=S)[nH]c(=S)[nH]c2n1	n
CNC(=O)Sc1ccccc1Cl	n
CCOC(=O)NNC(=S)Nc1ccc(Cl)cc1	n
Cc1c(C)n(C(=O)CSc2nc(O)cc(=O)[nH]2)c2ccccc12	n
C#CC(CC)(CC)NC(=O)C(CC)c1ccccc1 (stereo not given)	n
Cn1c2c(c(=O)[nH]c1=O)C(c1ccsc1)C1=C(N2)c2ccccc2C1=O (stereo not given)	n
Nc1ccccc1N1C(=O)c2cccc3cccc(c23)C1=O	n
Fc1ccc(Nc2nc(-c3ccncc3)cs2)cc1	n
N#Cc1ncoc1-c1ccc(C(F)(F)F)cc1	n
FC(F)(F)c1cc(Cl)c2nsnc2c1	4.5
COc1ccc(OC)c(-c2noc(CSc3nc4ccccc4[nH]3)n2)c1	n
COC(=O)c1cc(-c2ccc(S(=O)(=O)N3CCN(Cc4ccccc4)CC3)cc2)c(C(F)(F)F)s1	n
O=S(=O)(c1ccc(Cl)c2ccccc12)N1CCN(c2ccccc2)CC1	n
CCCSc1[nH]c2cc(OC)c(OC)cc2c1[N+](=O)[O-]	n
CCOC(=O)C1=C(C)Nc2nnnn2C1c1ccccn1 (stereo not given)	n
